What was measured:
[1] = molecular target: T1, Inhibitor of nuclear factor kappa-B kinase subunit epsilon (Homo sapiens) (UniProt Q14164); conditions: at 1 µM;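 note: reported values are averaged percent inhibition figures against human IKKε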
T1 sequence (whole entry): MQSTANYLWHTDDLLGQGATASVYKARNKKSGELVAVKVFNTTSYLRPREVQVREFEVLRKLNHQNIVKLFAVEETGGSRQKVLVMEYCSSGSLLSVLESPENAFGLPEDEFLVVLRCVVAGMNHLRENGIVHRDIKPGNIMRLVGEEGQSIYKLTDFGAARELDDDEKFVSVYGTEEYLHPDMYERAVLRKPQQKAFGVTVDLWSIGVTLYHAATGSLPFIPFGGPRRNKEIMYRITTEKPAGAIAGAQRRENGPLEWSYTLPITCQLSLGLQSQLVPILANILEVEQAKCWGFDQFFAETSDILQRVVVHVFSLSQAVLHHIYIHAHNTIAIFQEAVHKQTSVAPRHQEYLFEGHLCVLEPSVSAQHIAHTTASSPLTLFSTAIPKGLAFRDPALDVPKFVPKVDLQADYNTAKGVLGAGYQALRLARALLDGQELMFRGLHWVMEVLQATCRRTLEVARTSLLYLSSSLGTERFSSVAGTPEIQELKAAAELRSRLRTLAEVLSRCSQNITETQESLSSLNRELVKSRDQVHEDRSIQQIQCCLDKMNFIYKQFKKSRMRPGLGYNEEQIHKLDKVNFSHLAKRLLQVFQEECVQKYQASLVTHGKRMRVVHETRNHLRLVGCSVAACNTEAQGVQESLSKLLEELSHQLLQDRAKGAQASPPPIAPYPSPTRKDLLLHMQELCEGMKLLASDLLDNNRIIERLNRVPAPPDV

[2] = molecular target: T2, Serine/threonine-protein kinase Nek1 (Homo sapiens) (UniProt Q96PY6); conditions: at 0.1 µM
T2 sequence (whole entry): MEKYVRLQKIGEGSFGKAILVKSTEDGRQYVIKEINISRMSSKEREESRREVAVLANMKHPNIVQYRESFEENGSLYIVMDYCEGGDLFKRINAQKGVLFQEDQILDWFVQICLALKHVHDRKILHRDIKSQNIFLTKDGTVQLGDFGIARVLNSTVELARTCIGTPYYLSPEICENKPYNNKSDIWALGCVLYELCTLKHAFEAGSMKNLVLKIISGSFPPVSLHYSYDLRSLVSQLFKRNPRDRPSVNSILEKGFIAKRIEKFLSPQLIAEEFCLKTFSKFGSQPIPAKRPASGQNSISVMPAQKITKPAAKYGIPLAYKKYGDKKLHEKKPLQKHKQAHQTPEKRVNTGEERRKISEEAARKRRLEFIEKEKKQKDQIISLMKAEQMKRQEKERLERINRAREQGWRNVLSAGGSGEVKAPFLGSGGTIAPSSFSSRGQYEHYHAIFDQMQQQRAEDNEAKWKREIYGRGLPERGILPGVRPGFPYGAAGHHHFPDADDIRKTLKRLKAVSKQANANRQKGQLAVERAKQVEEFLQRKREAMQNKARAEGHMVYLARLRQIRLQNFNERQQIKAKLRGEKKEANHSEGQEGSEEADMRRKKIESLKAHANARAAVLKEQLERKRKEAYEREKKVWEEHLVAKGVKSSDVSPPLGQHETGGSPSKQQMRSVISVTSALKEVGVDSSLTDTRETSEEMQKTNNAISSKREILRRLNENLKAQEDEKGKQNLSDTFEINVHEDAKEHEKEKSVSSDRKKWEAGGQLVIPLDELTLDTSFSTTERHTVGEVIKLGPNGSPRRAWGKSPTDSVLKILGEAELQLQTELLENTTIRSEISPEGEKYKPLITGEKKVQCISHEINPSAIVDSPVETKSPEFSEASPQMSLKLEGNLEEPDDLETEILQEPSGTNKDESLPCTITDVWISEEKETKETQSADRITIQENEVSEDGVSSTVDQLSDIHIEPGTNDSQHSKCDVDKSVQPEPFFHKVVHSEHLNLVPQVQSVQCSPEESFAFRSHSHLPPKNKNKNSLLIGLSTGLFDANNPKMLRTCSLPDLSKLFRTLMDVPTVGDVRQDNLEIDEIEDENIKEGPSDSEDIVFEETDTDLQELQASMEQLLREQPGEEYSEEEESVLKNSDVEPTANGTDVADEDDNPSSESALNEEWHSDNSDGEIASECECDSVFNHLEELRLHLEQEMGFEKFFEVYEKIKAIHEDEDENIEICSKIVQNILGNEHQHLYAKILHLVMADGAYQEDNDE

[3] = molecular target: T2, Serine/threonine-protein kinase Nek1 (Homo sapiens); conditions: at 1 µM
[4] = molecular target: T3, Serine/threonine-protein kinase Nek2 (Homo sapiens) (UniProt P51955); conditions: at 0.1 µM
T3 sequence (whole entry): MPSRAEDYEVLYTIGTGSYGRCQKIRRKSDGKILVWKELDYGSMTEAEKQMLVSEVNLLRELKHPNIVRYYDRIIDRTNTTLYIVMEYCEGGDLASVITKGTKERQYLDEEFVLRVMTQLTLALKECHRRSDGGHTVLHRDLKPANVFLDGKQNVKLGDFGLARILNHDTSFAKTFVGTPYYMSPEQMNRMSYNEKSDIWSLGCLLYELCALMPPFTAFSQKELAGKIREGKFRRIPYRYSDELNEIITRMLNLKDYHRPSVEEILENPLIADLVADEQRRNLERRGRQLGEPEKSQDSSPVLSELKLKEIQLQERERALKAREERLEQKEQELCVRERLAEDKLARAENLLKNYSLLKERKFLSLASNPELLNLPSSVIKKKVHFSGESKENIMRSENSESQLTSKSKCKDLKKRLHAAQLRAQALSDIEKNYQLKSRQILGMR

[5] = molecular target: T3, Serine/threonine-protein kinase Nek2 (Homo sapiens); conditions: at 1 µM
[6] = molecular target: Serine/threonine-protein kinase Nek6 (Homo sapiens) (UniProt Q9HC98); conditions: at 0.1 µM
[7] = molecular target: Serine/threonine-protein kinase Nek6 (Homo sapiens) (UniProt Q9HC98); conditions: at 1 µM
[8] = molecular target: Serine/threonine-protein kinase Nek7 (Homo sapiens) (UniProt Q8TDX7); conditions: at 0.1 µM
[9] = molecular target: Serine/threonine-protein kinase Nek7 (Homo sapiens) (UniProt Q8TDX7); conditions: at 1 µM
[10] = molecular target: T4, Serine/threonine-protein kinase Nek9 (Homo sapiens) (UniProt Q8TD19); conditions: at 0.1 µM
T4 sequence (whole entry): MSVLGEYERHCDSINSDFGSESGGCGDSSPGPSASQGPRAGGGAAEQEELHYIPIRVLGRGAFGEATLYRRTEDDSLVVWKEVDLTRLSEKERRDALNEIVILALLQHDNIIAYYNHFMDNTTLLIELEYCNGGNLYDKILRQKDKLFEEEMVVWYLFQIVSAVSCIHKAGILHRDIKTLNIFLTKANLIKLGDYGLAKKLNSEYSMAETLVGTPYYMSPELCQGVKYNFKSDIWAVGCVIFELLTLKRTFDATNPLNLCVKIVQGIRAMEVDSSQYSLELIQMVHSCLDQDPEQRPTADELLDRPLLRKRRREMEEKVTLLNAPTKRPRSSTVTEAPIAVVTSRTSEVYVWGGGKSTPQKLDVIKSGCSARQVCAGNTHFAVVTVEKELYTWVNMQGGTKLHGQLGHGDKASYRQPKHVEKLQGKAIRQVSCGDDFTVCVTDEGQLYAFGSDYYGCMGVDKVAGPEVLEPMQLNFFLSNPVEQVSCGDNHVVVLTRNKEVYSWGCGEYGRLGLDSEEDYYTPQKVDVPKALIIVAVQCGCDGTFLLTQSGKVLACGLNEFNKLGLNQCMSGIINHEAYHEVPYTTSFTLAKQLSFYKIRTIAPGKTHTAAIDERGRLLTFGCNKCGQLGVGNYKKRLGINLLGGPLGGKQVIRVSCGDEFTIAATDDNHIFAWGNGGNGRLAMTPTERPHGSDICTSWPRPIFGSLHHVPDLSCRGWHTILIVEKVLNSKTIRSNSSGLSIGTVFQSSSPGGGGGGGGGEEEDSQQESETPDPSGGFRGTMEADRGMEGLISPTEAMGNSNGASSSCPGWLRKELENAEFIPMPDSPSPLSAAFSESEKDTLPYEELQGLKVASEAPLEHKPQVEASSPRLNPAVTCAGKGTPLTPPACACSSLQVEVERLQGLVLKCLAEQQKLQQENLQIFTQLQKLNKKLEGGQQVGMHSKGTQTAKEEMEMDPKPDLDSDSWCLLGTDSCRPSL

[11] = molecular target: T4, Serine/threonine-protein kinase Nek9 (Homo sapiens); conditions: at 1 µM
[12] = molecular target: Serine/threonine-protein kinase PLK1 (Homo sapiens) (UniProt P53350); conditions: at 0.1 µM
[13] = molecular target: Serine/threonine-protein kinase PLK1 (Homo sapiens) (UniProt P53350); conditions: at 1 µM
[14] = molecular target: T5, Dual specificity protein kinase TTK (Homo sapiens) (UniProt P33981); conditions: at 0.1 µM
T5 sequence (whole entry): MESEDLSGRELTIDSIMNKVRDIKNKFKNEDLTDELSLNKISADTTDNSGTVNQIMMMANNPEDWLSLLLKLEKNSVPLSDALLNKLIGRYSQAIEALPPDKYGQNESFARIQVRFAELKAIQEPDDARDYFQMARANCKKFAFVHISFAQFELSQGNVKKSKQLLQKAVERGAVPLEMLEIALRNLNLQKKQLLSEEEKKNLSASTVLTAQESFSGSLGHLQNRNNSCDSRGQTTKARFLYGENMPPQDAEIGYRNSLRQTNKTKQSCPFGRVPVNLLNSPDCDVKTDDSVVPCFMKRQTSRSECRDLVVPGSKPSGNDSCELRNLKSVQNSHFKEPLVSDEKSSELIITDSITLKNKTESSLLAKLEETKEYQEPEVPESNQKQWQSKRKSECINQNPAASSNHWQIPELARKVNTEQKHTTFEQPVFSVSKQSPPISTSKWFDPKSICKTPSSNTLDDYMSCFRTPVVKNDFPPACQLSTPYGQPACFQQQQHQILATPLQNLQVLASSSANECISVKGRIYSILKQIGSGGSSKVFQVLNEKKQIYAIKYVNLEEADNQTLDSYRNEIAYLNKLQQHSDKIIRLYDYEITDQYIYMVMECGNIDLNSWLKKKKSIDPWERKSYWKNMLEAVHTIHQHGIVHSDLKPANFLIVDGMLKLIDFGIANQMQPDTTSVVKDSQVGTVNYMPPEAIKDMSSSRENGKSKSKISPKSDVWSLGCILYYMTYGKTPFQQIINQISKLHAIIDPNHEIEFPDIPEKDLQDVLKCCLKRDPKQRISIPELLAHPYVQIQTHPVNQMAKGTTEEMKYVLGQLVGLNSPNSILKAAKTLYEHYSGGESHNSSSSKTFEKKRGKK

[15] = tested on: T6, Receptor-type tyrosine-protein kinase FLT3 (Homo sapiens), P36888 [D835Y]; conditions: at 1 µM
T6 sequence (whole entry): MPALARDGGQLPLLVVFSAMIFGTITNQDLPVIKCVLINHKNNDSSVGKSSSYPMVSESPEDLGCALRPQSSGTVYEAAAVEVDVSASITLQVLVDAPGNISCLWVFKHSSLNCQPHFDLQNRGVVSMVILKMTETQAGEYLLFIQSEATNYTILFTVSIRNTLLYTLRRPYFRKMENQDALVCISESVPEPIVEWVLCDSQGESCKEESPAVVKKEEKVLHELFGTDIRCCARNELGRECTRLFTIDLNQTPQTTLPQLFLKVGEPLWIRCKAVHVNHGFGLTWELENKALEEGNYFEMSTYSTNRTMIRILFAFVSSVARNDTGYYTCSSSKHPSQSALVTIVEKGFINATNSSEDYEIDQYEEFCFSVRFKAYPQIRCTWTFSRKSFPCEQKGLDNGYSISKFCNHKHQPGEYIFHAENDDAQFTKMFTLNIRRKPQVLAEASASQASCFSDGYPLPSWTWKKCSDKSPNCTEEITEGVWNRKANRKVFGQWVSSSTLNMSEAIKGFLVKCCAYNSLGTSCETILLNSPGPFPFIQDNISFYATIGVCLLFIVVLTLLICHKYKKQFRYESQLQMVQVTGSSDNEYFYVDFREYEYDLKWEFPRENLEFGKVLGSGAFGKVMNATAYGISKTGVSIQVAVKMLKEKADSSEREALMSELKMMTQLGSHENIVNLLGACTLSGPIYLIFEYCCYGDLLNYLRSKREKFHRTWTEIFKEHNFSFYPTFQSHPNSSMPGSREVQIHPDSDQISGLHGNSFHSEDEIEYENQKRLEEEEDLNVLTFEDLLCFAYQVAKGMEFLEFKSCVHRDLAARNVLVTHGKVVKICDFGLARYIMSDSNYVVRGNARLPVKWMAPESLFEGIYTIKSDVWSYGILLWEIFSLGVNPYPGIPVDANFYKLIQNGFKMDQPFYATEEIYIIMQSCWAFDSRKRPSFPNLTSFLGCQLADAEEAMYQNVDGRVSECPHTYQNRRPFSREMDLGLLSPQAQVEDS

[16] = molecular target: Vascular endothelial growth factor receptor 3 (Homo sapiens) (UniProt P35916); conditions: at 0.1 µM
[17] = molecular target: Vascular endothelial growth factor receptor 3 (Homo sapiens) (UniProt P35916); conditions: at 1 µM
[18] = molecular target: Macrophage colony-stimulating factor 1 receptor (Homo sapiens) (UniProt P07333); conditions: at 0.1 µM
[19] = molecular target: Macrophage colony-stimulating factor 1 receptor (Homo sapiens) (UniProt P07333); conditions: at 1 µM
[20] = molecular target: Tyrosine-protein kinase Fyn (Homo sapiens) (UniProt P06241); conditions: at 0.1 µM
Tyrosine-protein kinase Fyn (Homo sapiens), sequence (P06241 2-537 limits assumed): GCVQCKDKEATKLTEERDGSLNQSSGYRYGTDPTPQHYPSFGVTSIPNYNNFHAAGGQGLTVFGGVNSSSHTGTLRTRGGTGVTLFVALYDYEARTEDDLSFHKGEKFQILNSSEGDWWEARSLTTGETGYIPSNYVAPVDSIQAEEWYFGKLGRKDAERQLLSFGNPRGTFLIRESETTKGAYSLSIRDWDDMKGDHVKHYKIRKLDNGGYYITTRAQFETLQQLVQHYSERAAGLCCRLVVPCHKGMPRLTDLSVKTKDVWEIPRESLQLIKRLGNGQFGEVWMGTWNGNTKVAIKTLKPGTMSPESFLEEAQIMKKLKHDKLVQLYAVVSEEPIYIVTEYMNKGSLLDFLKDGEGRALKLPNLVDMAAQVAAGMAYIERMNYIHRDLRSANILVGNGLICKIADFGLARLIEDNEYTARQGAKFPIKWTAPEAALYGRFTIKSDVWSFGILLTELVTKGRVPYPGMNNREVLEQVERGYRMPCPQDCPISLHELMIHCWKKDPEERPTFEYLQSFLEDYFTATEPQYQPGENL

Serine/threonine-protein kinase Nek6 (Homo sapiens), sequence (Q9HC98 whole entry): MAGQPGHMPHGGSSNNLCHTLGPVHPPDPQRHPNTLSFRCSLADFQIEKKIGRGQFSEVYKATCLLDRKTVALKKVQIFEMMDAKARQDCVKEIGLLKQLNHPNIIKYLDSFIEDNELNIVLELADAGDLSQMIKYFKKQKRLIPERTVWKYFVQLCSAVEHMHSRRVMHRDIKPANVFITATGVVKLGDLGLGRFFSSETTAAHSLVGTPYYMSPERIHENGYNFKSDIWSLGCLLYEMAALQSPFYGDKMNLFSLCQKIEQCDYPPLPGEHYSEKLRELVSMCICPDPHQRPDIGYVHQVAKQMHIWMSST
Vascular endothelial growth factor receptor 3 (Homo sapiens), sequence (P35916 whole entry): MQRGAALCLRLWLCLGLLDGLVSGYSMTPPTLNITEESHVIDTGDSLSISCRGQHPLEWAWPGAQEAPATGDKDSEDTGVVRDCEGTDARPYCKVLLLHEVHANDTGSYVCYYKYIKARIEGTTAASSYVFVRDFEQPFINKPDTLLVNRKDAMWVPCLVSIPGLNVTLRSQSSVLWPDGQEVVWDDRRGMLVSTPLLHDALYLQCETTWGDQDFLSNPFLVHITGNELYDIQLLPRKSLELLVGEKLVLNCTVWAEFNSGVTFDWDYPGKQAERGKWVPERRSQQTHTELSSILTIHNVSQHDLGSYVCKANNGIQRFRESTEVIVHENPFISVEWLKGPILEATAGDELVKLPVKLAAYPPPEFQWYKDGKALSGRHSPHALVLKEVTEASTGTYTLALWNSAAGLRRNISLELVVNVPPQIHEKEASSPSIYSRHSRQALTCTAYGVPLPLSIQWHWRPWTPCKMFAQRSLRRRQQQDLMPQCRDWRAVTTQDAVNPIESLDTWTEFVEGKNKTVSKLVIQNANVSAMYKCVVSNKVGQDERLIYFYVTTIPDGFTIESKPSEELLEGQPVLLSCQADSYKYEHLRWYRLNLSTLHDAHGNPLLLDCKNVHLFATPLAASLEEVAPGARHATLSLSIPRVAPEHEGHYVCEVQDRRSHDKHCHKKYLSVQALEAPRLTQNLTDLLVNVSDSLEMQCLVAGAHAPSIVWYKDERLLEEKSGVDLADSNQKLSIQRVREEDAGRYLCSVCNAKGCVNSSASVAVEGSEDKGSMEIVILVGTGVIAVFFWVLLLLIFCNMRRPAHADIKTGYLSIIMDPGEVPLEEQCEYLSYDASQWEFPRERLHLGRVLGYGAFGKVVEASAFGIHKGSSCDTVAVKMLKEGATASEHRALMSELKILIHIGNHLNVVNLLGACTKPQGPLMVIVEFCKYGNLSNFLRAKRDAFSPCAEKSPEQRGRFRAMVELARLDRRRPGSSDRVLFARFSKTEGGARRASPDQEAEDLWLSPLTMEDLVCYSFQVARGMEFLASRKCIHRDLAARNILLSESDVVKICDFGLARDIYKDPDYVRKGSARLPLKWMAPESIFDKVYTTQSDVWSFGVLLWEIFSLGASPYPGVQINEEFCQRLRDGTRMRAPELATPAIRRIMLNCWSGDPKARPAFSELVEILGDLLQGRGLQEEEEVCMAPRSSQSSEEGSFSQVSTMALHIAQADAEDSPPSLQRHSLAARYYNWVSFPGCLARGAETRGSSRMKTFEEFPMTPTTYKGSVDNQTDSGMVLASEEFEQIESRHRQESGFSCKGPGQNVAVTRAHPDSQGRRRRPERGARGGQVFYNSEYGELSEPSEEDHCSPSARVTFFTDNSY
Serine/threonine-protein kinase Nek7 (Homo sapiens), sequence (Q8TDX7 whole entry, looked up): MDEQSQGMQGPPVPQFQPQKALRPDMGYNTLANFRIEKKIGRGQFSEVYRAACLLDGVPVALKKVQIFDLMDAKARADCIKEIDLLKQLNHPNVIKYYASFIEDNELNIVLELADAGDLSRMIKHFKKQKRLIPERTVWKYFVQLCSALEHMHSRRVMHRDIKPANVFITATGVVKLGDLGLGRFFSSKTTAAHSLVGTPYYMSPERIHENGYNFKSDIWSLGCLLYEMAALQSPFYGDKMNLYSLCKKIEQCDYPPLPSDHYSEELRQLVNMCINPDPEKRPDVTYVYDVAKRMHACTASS
Serine/threonine-protein kinase PLK1 (Homo sapiens), sequence (P53350 whole entry): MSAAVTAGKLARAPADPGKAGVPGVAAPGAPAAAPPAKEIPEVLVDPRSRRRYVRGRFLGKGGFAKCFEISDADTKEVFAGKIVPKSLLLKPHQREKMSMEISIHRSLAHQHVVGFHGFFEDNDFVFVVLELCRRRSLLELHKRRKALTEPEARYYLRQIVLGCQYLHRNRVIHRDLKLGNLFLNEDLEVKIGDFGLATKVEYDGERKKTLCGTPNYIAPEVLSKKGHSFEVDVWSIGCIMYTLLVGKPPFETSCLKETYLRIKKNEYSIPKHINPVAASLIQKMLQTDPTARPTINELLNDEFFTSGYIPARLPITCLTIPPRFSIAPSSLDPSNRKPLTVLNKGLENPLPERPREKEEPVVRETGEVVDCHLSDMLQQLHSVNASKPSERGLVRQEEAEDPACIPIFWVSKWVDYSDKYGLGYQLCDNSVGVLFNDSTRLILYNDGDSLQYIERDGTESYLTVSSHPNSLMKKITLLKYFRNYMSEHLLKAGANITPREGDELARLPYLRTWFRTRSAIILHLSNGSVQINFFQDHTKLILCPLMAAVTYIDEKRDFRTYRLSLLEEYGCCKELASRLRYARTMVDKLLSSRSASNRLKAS
Macrophage colony-stimulating factor 1 receptor (Homo sapiens), sequence (P07333 whole entry): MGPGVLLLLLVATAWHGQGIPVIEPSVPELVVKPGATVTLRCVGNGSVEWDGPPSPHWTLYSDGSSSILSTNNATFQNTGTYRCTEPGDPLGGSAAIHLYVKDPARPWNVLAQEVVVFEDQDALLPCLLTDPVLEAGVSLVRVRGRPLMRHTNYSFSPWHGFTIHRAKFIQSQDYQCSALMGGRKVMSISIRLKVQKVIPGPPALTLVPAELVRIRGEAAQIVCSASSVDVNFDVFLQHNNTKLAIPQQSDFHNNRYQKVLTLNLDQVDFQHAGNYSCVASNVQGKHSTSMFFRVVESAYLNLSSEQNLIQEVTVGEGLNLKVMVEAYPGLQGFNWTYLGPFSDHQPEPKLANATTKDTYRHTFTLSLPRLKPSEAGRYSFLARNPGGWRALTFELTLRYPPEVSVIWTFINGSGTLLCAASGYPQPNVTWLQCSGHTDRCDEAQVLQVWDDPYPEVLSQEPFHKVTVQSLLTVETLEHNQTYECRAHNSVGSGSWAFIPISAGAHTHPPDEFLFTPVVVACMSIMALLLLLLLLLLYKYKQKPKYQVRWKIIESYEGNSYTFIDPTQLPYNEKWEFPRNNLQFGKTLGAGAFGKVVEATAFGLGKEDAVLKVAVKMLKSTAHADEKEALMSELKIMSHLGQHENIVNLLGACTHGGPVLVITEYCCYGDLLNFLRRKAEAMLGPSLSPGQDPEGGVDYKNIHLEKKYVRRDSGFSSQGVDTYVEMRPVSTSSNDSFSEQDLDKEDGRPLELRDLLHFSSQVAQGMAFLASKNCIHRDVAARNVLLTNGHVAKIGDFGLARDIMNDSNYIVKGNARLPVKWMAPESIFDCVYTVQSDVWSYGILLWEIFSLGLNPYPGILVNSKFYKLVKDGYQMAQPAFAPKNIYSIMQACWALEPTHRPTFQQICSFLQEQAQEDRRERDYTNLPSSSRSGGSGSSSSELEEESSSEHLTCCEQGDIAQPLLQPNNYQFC

## CC(=O)NCc1cccc(C#Cc2cncnc2Nc2ccc(OCc3cccc(F)c3)c(Cl)c2)c1
[1]
  inhibition: -1%
[2]
  inhibition: 0.64%
[3]
  inhibition: 1.25%
[4]
  inhibition: 0.96%
[5]
  inhibition: 0.7%
[6]
  inhibition: -1.02%
[7]
  inhibition: -2.65%
[8]
  inhibition: 4.09%
[9]
  inhibition: 2.44%
[10]
  inhibition: 0.38%
[11]
  inhibition: -3.77%
[12]
  inhibition: 1.79%
[13]
  inhibition: 1.35%
[14]
  inhibition: 8.83%
[15]
  inhibition: -1.12%
[16]
  inhibition: 2.27%
[17]
  inhibition: 3.6%
[18]
  inhibition: 1.13%
[19]
  inhibition: 0.82%
[20]
  inhibition: 1.08%

Source: ChEMBL document CHEMBL1961873, “Compounds: GSK PKIS; Assays: Nanosyn kinase panel” (2012)
